Screen size: about 5,500 compounds; about 2,000 (36%) were called active. Not shown: some 18% with an inconclusive outcome. No stated cut-off is given here; in the data, active means normalized growth mostly below about 0.91 (no sharp cut-off); inconclusive means no clear call, values can overlap the other calls; inactive means mostly above about 0.92. The list shows a part of the results.
Assay: chemical genetic growth profiling, strain panel (AID 1159580);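 further: tested at 20 µM; growth read once vehicle control cultures reached saturation at 30 °C; 1 = growth at the plate median or of vehicle wells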
Details: growth OD
[1] = S. cerevisiae deletion strains, locus YHR030C, strain SLT2, stronger effect = lower value

Measured: normalized growth

S=C(Nc1ccc(Cl)cc1)Nc1ccc(Cl)cc1
active: S. cerevisiae deletion strains, locus YDR052C, strain DBF4, stronger effect = lower value 0.894 | [1] 0.662 | S. cerevisiae deletion strains, locus YLR113W, strain HOG1, stronger effect = lower value 0.717 | S. cerevisiae deletion strains, locus YPL256C, strain CLN2, stronger effect = lower value 0.819
inactive: S. cerevisiae deletion strains, locus YAR019C, strain CDC15, stronger effect = lower value 0.912 | S. cerevisiae deletion strains, locus YBL105C, strain PKC1, stronger effect = lower value 0.915 | S. cerevisiae deletion strains, locus YBR135W, strain CKS1, stronger effect = lower value 0.938 | S. cerevisiae deletion strains, locus YBR136W, strain MEC1, stronger effect = lower value 0.928 | S. cerevisiae deletion strains, locus YBR160W, strain CDC28, stronger effect = lower value 0.926 | S. cerevisiae deletion strains, locus YDL017W, strain CDC7, stronger effect = lower value 0.921 | S. cerevisiae deletion strains, locus YDL028C, strain MPS1, stronger effect = lower value 0.935 | S. cerevisiae deletion strains, locus YDL101C, strain DUN1, stronger effect = lower value 0.96 | S. cerevisiae deletion strains, locus YDL108W, strain KIN28, stronger effect = lower value 0.933 | S. cerevisiae deletion strains, locus YDL132W, strain cdc53, stronger effect = lower value 0.927 | S. cerevisiae deletion strains, locus YDL214C, strain PRR2, stronger effect = lower value 0.855 | S. cerevisiae deletion strains, locus YDR054C, strain cdc34, stronger effect = lower value 0.912 | S. cerevisiae deletion strains, locus YDR226W, strain ADK1, stronger effect = lower value 0.95 | S. cerevisiae deletion strains, locus YDR477W, strain SNF1, stronger effect = lower value 0.861 | S. cerevisiae deletion strains, locus YER123W, strain YCK3, stronger effect = lower value 0.791 | S. cerevisiae deletion strains, locus YER133W, strain GLC7, stronger effect = lower value 0.828 | S. cerevisiae deletion strains, locus YFL009W, strain cdc4, stronger effect = lower value 0.925 | S. cerevisiae deletion strains, locus YFL029C, strain CAK1, stronger effect = lower value 0.92 | S. cerevisiae deletion strains, locus YFR003C, strain YPI1, stronger effect = lower value 0.922 | S. cerevisiae deletion strains, locus YFR019W, strain FAB1, stronger effect = lower value 0.864 | S. cerevisiae deletion strains, locus YFR028C, strain CDC14, stronger effect = lower value 0.915 | S. cerevisiae deletion strains, locus YGR040W, strain KSS1, stronger effect = lower value 0.847 | S. cerevisiae deletion strains, locus YGR052W, strain FMP48, stronger effect = lower value 0.811 | S. cerevisiae deletion strains, locus YGR092W, strain DBF2, stronger effect = lower value 0.703 | S. cerevisiae deletion strains, locus YHR079C, strain IRE1, stronger effect = lower value 0.807 | S. cerevisiae deletion strains, locus YHR082C, strain KSP1, stronger effect = lower value 0.902 | S. cerevisiae deletion strains, locus YHR205W, strain SCH9, stronger effect = lower value 0.881 | S. cerevisiae deletion strains, locus YIL147C, strain SLN1, stronger effect = lower value 0.926 | S. cerevisiae deletion strains, locus YJL095W, strain BCK1, stronger effect = lower value 0.814 | S. cerevisiae deletion strains, locus YJL128C, strain PBS2, stronger effect = lower value 0.903 | S. cerevisiae deletion strains, locus YJL157C, strain FAR1, stronger effect = lower value 0.827 | S. cerevisiae deletion strains, locus YJR016C, strain ILV3, stronger effect = lower value 0.922 | S. cerevisiae deletion strains, locus YJR066W, strain TOR1 (second series), stronger effect = lower value 0.83 | S. cerevisiae deletion strains, locus YJR066W, strain TOR1, stronger effect = lower value 0.772 | S. cerevisiae deletion strains, locus YKL048C, strain ELM1, stronger effect = lower value 0.944 | S. cerevisiae deletion strains, locus YKL067W, strain YNK1, stronger effect = lower value 0.853 | S. cerevisiae deletion strains, locus YKL101W, strain HSL1, stronger effect = lower value 0.888 | S. cerevisiae deletion strains, locus YKL193C, strain SDS22, stronger effect = lower value 0.926 | S. cerevisiae deletion strains, locus YKL203C, strain TOR2, stronger effect = lower value 0.871 | S. cerevisiae deletion strains, locus YLR133W, strain CKI1, stronger effect = lower value 0.839 | S. cerevisiae deletion strains, locus YLR403W, strain SFP1, stronger effect = lower value 0.835 | S. cerevisiae deletion strains, locus YML070W, strain DAK1, stronger effect = lower value 0.825 | S. cerevisiae deletion strains, locus YMR001C, strain CDC5, stronger effect = lower value 0.922 | S. cerevisiae deletion strains, locus YMR205C, strain PFK2 (second series), stronger effect = lower value 0.871 | S. cerevisiae deletion strains, locus YMR277W, strain FCP1, stronger effect = lower value 0.918 | S. cerevisiae deletion strains, locus YNL006W, strain LST8, stronger effect = lower value 0.937 | S. cerevisiae deletion strains, locus YNL020C, strain ARK1, stronger effect = lower value 0.837 | S. cerevisiae deletion strains, locus YNL161W, strain CBK1, stronger effect = lower value 0.918 | S. cerevisiae deletion strains, locus YNL183C, strain NPR1, stronger effect = lower value 0.779 | S. cerevisiae deletion strains, locus YNL207W, strain RIO2, stronger effect = lower value 0.893 | S. cerevisiae deletion strains, locus YNL222W, strain SSU72, stronger effect = lower value 0.936 | S. cerevisiae deletion strains, locus YNL307C, strain MCK1 (second series), stronger effect = lower value 0.783 | S. cerevisiae deletion strains, locus YOL078W, strain AVO1, stronger effect = lower value 0.921 | S. cerevisiae deletion strains, locus YOL136C, strain PFK27, stronger effect = lower value 0.848 | S. cerevisiae deletion strains, locus YOR061W, strain CKA2, stronger effect = lower value 0.808 | S. cerevisiae deletion strains, locus YOR119C, strain RIO1, stronger effect = lower value 0.878 | S. cerevisiae deletion strains, locus YOR231W, strain MKK1, stronger effect = lower value 0.836 | S. cerevisiae deletion strains, locus YOR329C, strain SCD5, stronger effect = lower value 0.923 | S. cerevisiae deletion strains, locus YPL031C, strain PHO85, stronger effect = lower value 0.82 | S. cerevisiae deletion strains, locus YPL153C, strain RAD53, stronger effect = lower value 0.845 | S. cerevisiae deletion strains, locus YPL204W, strain HRR25, stronger effect = lower value 0.778 | S. cerevisiae deletion strains, locus YPL209C, strain IPL1, stronger effect = lower value 0.923 | S. cerevisiae deletion strains, locus YPR025C, strain CCL1, stronger effect = lower value 0.932 | S. cerevisiae deletion strains, locus YPR106W, strain ISR1, stronger effect = lower value 0.931 | S. cerevisiae deletion strains, locus YPR111W, strain DBF20, stronger effect = lower value 0.931 | S. cerevisiae deletion strains, strain NNK1, stronger effect = lower value 0.932 | S. cerevisiae deletion strains, strain TSCII, stronger effect = lower value 0.906

Cc1nn(-c2ccccc2)nc1C(=O)NNC(=S)Nc1ccc(Cl)cc1
active: S. cerevisiae deletion strains, locus YEL061C, strain CIN8, stronger effect = lower value 0.866 | S. cerevisiae deletion strains, locus YJR075W, strain HOC1, stronger effect = lower value 1.33 [resistant] | S. cerevisiae deletion strains, locus YLR039C, strain RIC1, stronger effect = lower value 0.785 | S. cerevisiae deletion strains, locus YNL298W, strain CLA4 (second series), stronger effect = lower value 0.835 | S. cerevisiae deletion strains, locus YNR030W, strain Alg12, stronger effect = lower value 0.854 | S. cerevisiae deletion strains, locus YPL055C, strain LGE1, stronger effect = lower value 0.814 | S. cerevisiae strains, strain wild type, stronger effect = lower value 0.887
inactive: S. cerevisiae deletion strains, locus YAL013W, strain DEP1, stronger effect = lower value 0.957 | S. cerevisiae deletion strains, locus YBR229C, strain ROT2, stronger effect = lower value 0.983 | S. cerevisiae deletion strains, locus YCL061C, strain MRC1, stronger effect = lower value 1.04 | S. cerevisiae deletion strains, locus YGR078C, strain PAC10, stronger effect = lower value 0.991 | [1] 0.889 | S. cerevisiae deletion strains, locus YHR087W, strain rtc3, stronger effect = lower value 0.988 | S. cerevisiae deletion strains, locus YJL187C, strain SWE1, stronger effect = lower value 0.954 | S. cerevisiae deletion strains, locus YJR043C, strain POL32, stronger effect = lower value 0.985 | S. cerevisiae deletion strains, locus YLR058C, strain SHM2 (second series), stronger effect = lower value 1.01 | S. cerevisiae deletion strains, locus YLR085C, strain ARP6, stronger effect = lower value 0.82 | S. cerevisiae deletion strains, locus YLR262C, strain YPT6, stronger effect = lower value 0.858 | S. cerevisiae deletion strains, locus YML094W, strain GIM5, stronger effect = lower value 0.904 | S. cerevisiae deletion strains, locus YMR263W, strain SAP30, stronger effect = lower value 1.01 | S. cerevisiae deletion strains, locus YNL153C, strain GIM3, stronger effect = lower value 1.04 | S. cerevisiae deletion strains, locus YNL322C, strain KRE1, stronger effect = lower value 1.02 | S. cerevisiae deletion strains, locus YPL241C, strain CIN2, stronger effect = lower value 0.929 | S. cerevisiae deletion strains, locus YPR135W, strain CTF4, stronger effect = lower value 0.969
